Our source for the Percent Effect values is ChEMBL document CHEMBL3988442, “University of Dundee, Small-Polar-MMV Screening Library” (2021).

Each structure is given as a SMILES string.

The target in assay [1] is T1, Aspartate--tRNA(Asp/Asn) ligase (Mycobacterium tuberculosis (strain ATCC 25618 / H37Rv)) (UniProt P9WFW3). Note: in the data most compounds retested in dose-response had high values.
T1 sequence (whole entry): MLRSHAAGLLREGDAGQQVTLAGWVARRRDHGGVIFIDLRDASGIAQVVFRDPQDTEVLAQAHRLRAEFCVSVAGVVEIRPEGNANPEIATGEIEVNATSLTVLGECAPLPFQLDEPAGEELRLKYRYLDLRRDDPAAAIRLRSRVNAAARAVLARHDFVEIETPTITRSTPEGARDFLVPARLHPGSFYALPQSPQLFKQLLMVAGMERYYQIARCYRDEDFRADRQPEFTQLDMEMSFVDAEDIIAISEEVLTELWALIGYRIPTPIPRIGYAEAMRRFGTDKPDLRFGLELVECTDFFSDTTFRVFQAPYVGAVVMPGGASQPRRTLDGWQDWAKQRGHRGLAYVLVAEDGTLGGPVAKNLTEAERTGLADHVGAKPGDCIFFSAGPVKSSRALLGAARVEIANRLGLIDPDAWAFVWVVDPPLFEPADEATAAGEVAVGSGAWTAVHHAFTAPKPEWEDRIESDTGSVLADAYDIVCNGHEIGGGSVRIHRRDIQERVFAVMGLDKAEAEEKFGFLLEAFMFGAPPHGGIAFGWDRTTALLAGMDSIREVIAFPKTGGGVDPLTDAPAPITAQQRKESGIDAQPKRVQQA
The experiment in a line: Assay for Asp RNA synthetase-1 from Mycobacterium tuberculosis. On the set-up: scale not given: direction of the effect not stated beside the values. The note with it: 30 µM. Format: functional.

The target in assay [2] is Shiga toxin 2 (Escherichia coli O157:H7) (UniProt P09385+P09386). The experiment in a line: E. coli 0.157:H7 Shiga Toxin SOP - stx2 screening assay. Format: functional. On the set-up: scale not given: direction of the effect not stated beside the values. The note with it: 30 µM.

Turning to `CC1CN(CC(=O)Nc2nncs2)CCN1c1nccs1` (centres undefined), the Percent Effect in assay [1] came to 4.78%; in assay [2] it was 27.5%.
On to `CN(Cc1ccc2c(c1)OCCO2)C(=O)NCCc1cnn(C)c1`, for which the Percent Effect in assay [1] was found to be 3%; in assay [2], 26.7%.
Take `Cn1ccnc1CNC(=O)N1CCCC(Cc2nccn2C)C1` (centres undefined): the Percent Effect was 0.605% in assay [1] and -13.5% in assay [2].
For `CCCNC(=O)CSc1nnc2[nH]c(=O)cc(CC)n12`, in that order: -6.58% and -11.3%.
With `Cc1cccc(NC(=O)NCCCn2nc3ccccn3c2=O)c1C`, the Percent Effect in assay [1] turned out to be 3.46%; in assay [2], 19.3%.
On to `Cc1nc(CNC(C)c2ccc(OCC(=O)NC3CC3)cc2)cs1` (centres undefined), for which the Percent Effect in assay [1] was 2.43%; in assay [2], -66.5%.
With `COc1ccc(C(C)N2CCN(Cc3nccn3C)CC2)cc1Cl` (centres undefined), the values for the Percent Effect in assay [1] and in assay [2] were -0.0303% and 16%, respectively.
With `O=C(c1nc(COc2ccc3c(c2)OCO3)no1)N1CCCC1`, the Percent Effect is 6.21% in assay [1] and -63.7% in assay [2].
`O=C(c1ccoc1)N1CC[C@H]2OCC[C@@]2(COc2ncccc2F)C1`: the Percent Effect was -0.296% in assay [1] and 3.1% in assay [2].
`COc1ccc(Oc2cncc(C3CCCN3C(C)=O)n2)cc1` (centres undefined): the Percent Effect in assay [1] is 0.194%; in assay [2] it was -6.98%.
For `CS(=O)(=O)N1CCCCCC1C1CCN(c2ncccc2C#N)CC1` (centres undefined), in that order: -0.456% and 27.9%.
As for `CCN(CCNC(=O)c1ccccc1OCCOC)C1CC1`, the Percent Effect was -0.655% in assay [1] and -72% in assay [2].
For `CC(C)(C#N)C(=O)N1CCCC(c2cc(C(F)(F)F)[nH]n2)C1` (centres undefined), in that order: -1.34% and -11.7%.
Consider `O=C(N1CCCO1)[C@@]12CCO[C@@H]1CCN(C1CCCCC1)C2`, for which the Percent Effect in assay [1] was -5.76%; in assay [2] it was -31.5%.
For `COCCCC(=O)NS(=O)(=O)c1ccc2c(c1)OCCCO2`, in that order: -1.35% and 23.1%.
With `O=C(NCc1cc(O)ncn1)C1COc2ccccc2C1` (centres undefined), the Percent Effect in assay [1] is -3.92%; in assay [2], 12.8%.
For the molecule `COCCN1C[C@@H](C)[C@@]2(COCCN(C(=O)Cc3ccccc3)C2)C1`, the Percent Effect in assay [1] is 1.75%; in assay [2], -6.45%.
Turning to `Cn1ccnc1CN1CCC2(CC1)CC(Oc1cccnc1)C2`, the Percent Effect in assay [1] is 0.874%; in assay [2], -18.2%.
For the molecule `Cn1cc(C(=O)NC2CCN(C(=O)NCC3CCSCC3)CC2)cn1`, the Percent Effect is 3.16% in assay [1] and -2.79% in assay [2].
For `Cc1ccc(NC(=O)CNc2cccc3c2CCCC3)c(Br)c1`, in that order: -0.719% and 7.99%.
With `Cc1ncsc1-c1nnc(C2CCN(CC3CCCCC3)CC2)o1`, the Percent Effect in assay [1] is -2.81%; in assay [2] it was -22.2%.
With `CCc1nc(C2CCCN2C(=O)c2c[nH]c(C)n2)no1` (centres undefined), the Percent Effect in assay [1] is -7.28%; in assay [2], 0.205%.
Consider `CCn1cc(CN2CCC(c3nnc(CN(C)C)n3CC)CC2)cn1`, for which the results for the Percent Effect in assay [1] and in assay [2] were -2.35% and -57.2%, respectively.
On to `CC(CNC(=O)c1cccnc1Oc1cccnc1)N(C)C` (centres undefined), for which the Percent Effect is -3.18% in assay [1] and -12.1% in assay [2].
Turning to `CC[C@@]1(O)CCN(C(=O)c2ccsc2)C[C@H]1O`, the Percent Effect in assay [1] was -4.99%; in assay [2], -16.9%.
For `COc1ccccc1C(O)CNC(=O)Nc1ncccc1C` (centres undefined), the Percent Effect is -3.63% in assay [1] and 8.45% in assay [2].
Consider `O=C1COC2(CCN(CC3CC3)CC2)CN1c1ccccc1`, for which the Percent Effect was -0.547% in assay [1] and 5.01% in assay [2].
As to `CCn1cnnc1CNC(=O)NCC(c1cccs1)N1CCCC1` (centres undefined), the Percent Effect in assay [1] was -1.91%; in assay [2], -4.89%.
`CN(C)C(=O)N1CCc2c(nnn2C)C1COCc1ccccc1` (centres undefined): the Percent Effect in assay [1] is 1.92%; in assay [2] it was -16.6%.
Turning to `CC(C)c1ccsc1C(=O)N1CCCN(Cc2cscn2)CC1`, the figures for the Percent Effect in assay [1] and in assay [2] were 6.6% and 14.7%, respectively.
`CCN1CCN(CC(O)c2ccc(OC(F)(F)F)cc2)CC1` (centres undefined): the Percent Effect is 5.22% in assay [1] and -5.3% in assay [2].
For `CCCc1nc(CN2CCCC(Cn3cncn3)C2)no1` (centres undefined), in that order: -3.39% and -26.6%.
On to `COc1cccc(CN2CCC3(CCN(C(=O)[C@H]4CCCO4)CC3)C2)c1`, for which the Percent Effect in assay [1] was 2.09%; in assay [2] it was -47.5%.
As for `COc1cccc2c1OCC(CNC(=O)CCCN1CCOCC1)C2` (centres undefined), the Percent Effect in assay [1] was determined as 4.84%; in assay [2] it was 5.01%.
Take `O=C(CCc1cccs1)N1CCC(Nc2cccnn2)CC1`: the Percent Effect in assay [1] is -2.47%; in assay [2], -26.6%.
As for `COc1ccc(CN(C)Cc2nc3c(cnn3C)c(=O)[nH]2)cc1OC`, the figures for the Percent Effect in assay [1] and in assay [2] were -3.27% and -8.89%, respectively.
For the molecule `Cc1nccc(N2CCC(=O)N(Cc3ccc(F)cc3)C(C(C)C)C2)n1` (centres undefined), the Percent Effect was -2.67% in assay [1] and -4.25% in assay [2].
In the case of `CCc1nc(C2CCCN2C(=O)c2ccc3c(c2)nc(C)n3C)no1` (centres undefined), the Percent Effect in assay [1] is -0.367%; in assay [2], 2.43%.
Regarding `CN1CCC(c2ncc3c(n2)CCN(C(=O)CC2C=CCC2)C3)CC1` (centres undefined), the Percent Effect is 0.956% in assay [1] and -1.54% in assay [2].
For the molecule `Cc1nnc2n1CCN(C(=O)COCCOc1ccccc1)C2`, the Percent Effect in assay [1] was -0.422%; in assay [2], -37.2%.
As for `CCOC[C@H]1CC[C@H]2[C@H](CCN2C(=O)c2ccncc2F)O1`, the Percent Effect in assay [1] is 5.35%; in assay [2], -0.318%.
Take `CCc1nc(CC(=O)N2CCCC2Cn2cccn2)cs1` (centres undefined): the Percent Effect turned out to be 0.426% in assay [1] and 10.2% in assay [2].
With `O=C(Nc1cc(F)ccc1OCC1CCCO1)N1CCCC1` (centres undefined), the Percent Effect in assay [1] is -3.7%; in assay [2], 0.98%.
With `Cn1cc(C2CCCN2CCCc2nc(-c3cccs3)no2)cn1` (centres undefined), the results for the Percent Effect in assay [1] and in assay [2] were 0.756% and 6.08%, respectively.
Take `COc1ccc(CN2CCC3(CC(Nc4ccncn4)C3)C2)c(OC)c1` (centres undefined): the Percent Effect in assay [1] was -0.368%; in assay [2], -11.8%.
On to `O=C(COCc1nc(-c2ccncc2)no1)NC1CCCCC1`, for which the Percent Effect in assay [1] is 2.71%; in assay [2] it was -15.1%.
`O=C(CCc1nccs1)N1CCN(c2ccc(Br)cn2)CC1`: the Percent Effect stood at 3.92% in assay [1] and 23.4% in assay [2].
